# High-throughput results deposited in PubChem by several laboratories.
# LMP1 NFkB inh – EBV LMP1-driven NF-kappaB luciferase reporter inhibitors, primary screen, cell-based, luminescence, single point. LMP1-induced NF-kappaB luciferase reporter cells. inhibition, % at 12.5 µM. 0.69% of 350,000 active; in the data active = inhibition above about 41%; inconclusive = no clear call, values can overlap the other calls
# TWEAK-Fn14 inh – inhibitors of TWEAK-Fn14 signaling, primary screen, luciferase reporter cells, uHTS | TWEAK-stimulated Fn14 reporter cells, luciferase luminescence, 8 h | inhibition, % at 10 µM | 2% of 360,000 active | AID 1159606, 2016; in the data active = inhibition above about 50%
# TROY signal inh – inhibitors of TROY-driven NF-kB signaling, primary screen, Q293 LMP1-TROYcd cells, NF-kB luciferase, uHTS; Q293 LMP1-TROYcd NF-kB luciferase reporter, 4 h; inhibition, % at 10 µM; 0.98% of 360,000 active;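 active = compounds whose plate-normalised and pattern-corrected inhibition of the luciferase reporter signal at the single screening dose is 50% or more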
# MITF TRPM1 inh – inhibitors of MITF-dependent TRPM1 promoter reporter, primary screen, cell-based, SK-MEL-5, single point, luciferase | 0.83% of 330,000 active | inhibition, % at 12.5 µM | SK-MEL-5 TRPM1 promoter luciferase, 24 h | AID 488899, 2010;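 active = mean inhibition across replicates of 60% or more, whatever share of single replicates reaches that level; inconclusive = some that reach 60%, reason not given; inactive = mean inhibition across replicates below 60%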
# MITF TRPM1 HTS – activators of MITF-driven TRPM1 promoter reporter, primary screen, cell-based, SK-MEL-5, luciferase, single point; SK-MEL-5 TRPM1-promoter luciferase, 24 h; % of positive control, neutral wells = 0; activation, % at 12.5 µM; 0.75% of 300,000 active; AID 588334, 2011;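 active = mean activation of at least 80% with every replicate also reaching 80%; inconclusive = mean reaches 80% but some replicate falls short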
# LGR2 antag – inhibitors of bursicon-induced LGR2 CRE-luciferase signal, primary screen, cell-based, HEK293, CRE-luciferase reporter, bursicon stimulation; Drosophila bursicon receptor LGR2 (rickets); bursicon-stimulated, 4 h; inhibition, % at 9.99 µM; 0.35% of 380,000 active; AID 720647, 2013;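 active = drop in luminescence signal, shown as inhibition above about 50% in the replicate tests, limit read from the data, passing the limit was not always enough; inconclusive = probably only some replicates passing the limit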;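 also: agonist challenge used bursicon conditioned medium at about half maximal strength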
# Numbers stand for hits; i = inactive; ? = inconclusive; nt = no result given. Only some compounds are listed: those with a hit (about 3% of all), similar ones and a draw of the others.
SMILES,LMP1 NFkB inh,TWEAK-Fn14 inh,TROY signal inh,MITF TRPM1 inh,MITF TRPM1 HTS,LGR2 antag
CC1(C)N=C(N)N=C(N)N1c1ccc(OCCCOc2ccccc2)c(Cl)c1,i,87,i,i,i,i
O=C1COc2ccc(OCc3ccc(F)cc3)cc21,i,i,i,i,90,nt
Cc1nc2c3cnn(-c4ccc(C)c(C)c4)c3ncn2n1,i,i,i,i,87.2,nt
OC[C@H]1OC(O)[C@H](O)[C@@H](O)[C@H]1O (stereo not given in full),56,i,i,i,i,i
CCC(CO)Nc1ncnc2c1cnn2-c1ccc(OC)cc1 (stereo not given),i,54,i,nt,nt,i
CCCc1cn(CC[C@@H]2CC[C@@H](NS(=O)(=O)c3ccccc3Cl)[C@H](CO)O2)nn1,nt,nt,nt,nt,nt,i
O=C(NC1=NCCS1)c1ccc(C(F)(F)F)cc1,i,i,i,i,87.2,i
O=C(OCn1ncc(Br)c(Br)c1=O)c1ccccc1Cl,i,97,80,89,i,i
CO[C@H]1CN(C)C(=O)c2cc(NS(C)(=O)=O)ccc2OC[C@H](C)N(Cc2cncnc2)C[C@@H]1C,nt,nt,nt,nt,nt,i
Cc1ccc(S(=O)(=O)N[C@@H]2CC[C@H](CCNC(=O)C3CCC3)O[C@@H]2CO)cc1,nt,nt,nt,nt,nt,i
COc1ccc(S(=O)(=O)N[C@@H]2CC[C@@H](CCNC(=O)c3ccccc3F)O[C@@H]2CO)cc1,nt,nt,nt,nt,nt,i
COc1ccccc1OCCn1cc(C(=O)C(C)C)c2ccccc21,i,i,i,i,nt,i
COC(=O)c1sc(NC(=O)c2ccco2)nc1C,i,i,i,i,i,i
COc1ccc(N(CC(=O)Nc2ccc3c(c2)OCCO3)S(=O)(=O)c2c(C)noc2C)cc1,i,65,i,i,nt,nt
CO[C@@H]1CN(C)C(=O)c2ccc(NC(C)=O)cc2OC[C@H](C)N(C(=O)CC2CC2)C[C@H]1C,nt,nt,nt,nt,nt,i
O=C(CN1CCC(n2nnc3cc(F)ccc32)CC1)NC1CC1,i,i,i,i,i,nt
COc1ccc(N=C2SC(CC(=O)Nc3cccc(Cl)c3)C(=O)N2Cc2ccco2)cc1 (stereo not given),i,53,i,i,i,i
Clc1ccc(OCc2nnc(-c3ccccc3Br)o2)c(Cl)c1,i,i,i,i,105.9,i
Cc1ccccc1-c1ccc(C2[C@@H]3CN(S(=O)(=O)c4ccccc4C)C[C@H]2N3)cc1 (stereo not given in full),nt,nt,nt,nt,nt,i
C[C@@H]1CN([C@@H](C)CO)S(=O)(=O)c2ccc(C#CC3(O)CCCC3)cc2O[C@@H]1CN(C)C(=O)Cc1ccncc1,nt,nt,nt,nt,nt,i
COc1ccccc1-c1cnc2c(c1)C(=O)N([C@@H](C)CO)C[C@@H](C)[C@@H](CN(C)C(=O)c1ccccc1)O2,nt,nt,nt,nt,nt,i
COc1ccc(CN(C)C[C@H]2OCCCC[C@@H](C)Oc3ccc(NC(=O)c4ccncc4)cc3C(=O)N([C@@H](C)CO)C[C@H]2C)cc1,nt,nt,nt,nt,nt,i
CCC(=O)N1C[C@H](C)[C@@H](OC)CN(C)C(=O)c2cc(NC(=O)c3ccc(F)cc3)ccc2OC[C@H]1C,nt,nt,nt,nt,nt,i
COc1ccc(S(=O)(=O)N2CCN(C(=O)c3ccc([N+](=O)[O-])o3)CC2)cc1,i,i,i,i,i,i
O=C(c1ccc(-n2cccn2)cc1)N1CCc2c([nH]c3ccccc23)C1c1ccccn1 (stereo not given),i,i,i,i,i,i
SMILES,LMP1 NFkB inh,TWEAK-Fn14 inh,TROY signal inh,MITF TRPM1 inh,MITF TRPM1 HTS,LGR2 antag
OC[C@@H]1[C@H](c2ccc(-c3ccncc3)cc2)[C@@H]2CN(Cc3ccccn3)CCCCN12,nt,nt,nt,nt,nt,i
CC1CC(CN)CC(CO)C1 (stereo not given),i,53,i,i,i,i
COC(=O)c1cn[nH]c1NC(=S)Nc1ccc(Cl)c(Cl)c1,i,69,73,i,i,i
CC(C)N=c1scc(-c2cccs2)n1/N=C/c1ccc(O)c(O)c1O,i,54.3,i,i,i,i
Cc1cc(C)n(/N=C/c2cc([N+](=O)[O-])ccc2O)c(=O)c1,i,i,60,i,i,i
COc1ccccc1S(=O)(=O)N[C@H]1C=C[C@H](CC(=O)N2CCCCC2)O[C@@H]1CO,nt,nt,nt,nt,nt,i
O=C(Nc1nnc(SCC(=O)N2CCCc3ccccc32)s1)c1cccc2ccccc12,i,i,i,i,i,i
Cc1noc(C)c1NC(=O)Nc1ccc2c(c1)C(=O)N([C@H](C)CO)C[C@@H](C)[C@@H](CN(C)C(=O)Nc1ccc(C(F)(F)F)cc1)O2,nt,nt,nt,nt,nt,i
Cc1ccc(S(=O)(=O)c2c(C)cc(C)nc2Oc2cccc(C)c2C)cc1,i,72,i,i,i,nt
CCOc1ccc2nc(NC(=O)CN3CCC(n4nnc5cc(F)ccc54)CC3)sc2c1,i,i,57.5,i,nt,nt
C[C@@H]1CN([C@@H](C)CO)C(=O)c2cc(-c3cccnc3)cnc2O[C@H]1CN(C)C(=O)C1CCCCC1,nt,nt,nt,nt,nt,i
CCC(=O)N1CC(=O)N2[C@@H](CO)[C@H](c3ccc(C#Cc4cccc(OC)c4)cc3)[C@@H]2C1,nt,nt,nt,nt,nt,i
Cn1cc(C=O)c(-c2ccc3c(c2)OCCCO3)n1,i,71,i,i,i,i
CC(C)Oc1ccc(F)cc1-c1cc(C(=O)NCc2cc(C(F)(F)F)cc(C(F)(F)F)c2)[nH]n1,nt,51,i,nt,nt,i
O=C1NC(=S)N/C1=C/c1cccc([N+](=O)[O-])c1,i,i,i,i,i,i
Cc1cc(=O)n2c3c(c4c(cc13)c(CN(C)C)cc(=O)n4C)OC2,i,i,52,i,nt,105
CCN(CC)c1ccc(C2Nc3cccc4cccc(c34)N2)cc1,i,i,i,i,nt,i
COc1cc2nc(SCc3ccc(Cl)cc3Cl)n(Cc3cccs3)c(=N)c2cc1OC,i,i,i,i,i,nt
COc1cccc2c1C(CO)N1C(C#N)C3CC(C(=O)O)C(C1C2)N3C (stereo not given),89,102,51,67,i,92
CN1CCN(CCCNC(=O)c2ccc(/C=C3\Sc4ccccc4N(Cc4ccc(F)cc4)C3=O)cc2)CC1,i,i,i,i,i,i
CCCC(=O)Nc1ccc2c(c1)OC[C@@H](C)N(Cc1ccccc1)C[C@H](C)[C@H](OC)CN(C)C2=O,nt,nt,nt,nt,nt,i
COc1ccc(OCc2cccc(C(=O)Nn3cc([N+](=O)[O-])cn3)c2)cc1,83,i,i,i,nt,99
O=C(Nc1ccc(-c2nc3ccccc3o2)cc1)c1cc(-n2cnnc2)ccc1Cl,i,75.6,i,i,i,nt
O=C(c1ccco1)N1CCN(C(=O)C2CCCc3c2[nH]c2ccc(Cl)cc32)CC1 (stereo not given),i,66,nt,i,i,nt
